In PMC7819943, “Rice protein-binding microarrays: a tool to detect cis-acting elements near promoter regions in rice”:
Over roughly 68,000 sequences, “fluorescence intensity (a.u.)” has its median near 9,100; the highest 2% begin near 16,000. The sample as a whole holds a higher share of the highest values than the screen did.

These sequences were tested against OsWRKY34 (Oryza sativa, UniProt Q0JBA9 1-250) (assay: protein-binding microarray (RPBM); PBS, 2% BSA, 51.3 ng/ul salmon testes DNA, 50 uM zinc acetate, 200 nM TF, 25 C, 1 h; high values mean tight binding). Details: protein: recombinant; tags: N-terminal polyhistidine and DsRed monomer fusion (pET32a); label: CyDye5-dUTP incorporated in the synthesized complementary strand; 3' TTTTT single-stranded linker to array surface; dsDNA, one strand shown.
Sequence of OsWRKY34 (Q0JBA9 entry or part of it): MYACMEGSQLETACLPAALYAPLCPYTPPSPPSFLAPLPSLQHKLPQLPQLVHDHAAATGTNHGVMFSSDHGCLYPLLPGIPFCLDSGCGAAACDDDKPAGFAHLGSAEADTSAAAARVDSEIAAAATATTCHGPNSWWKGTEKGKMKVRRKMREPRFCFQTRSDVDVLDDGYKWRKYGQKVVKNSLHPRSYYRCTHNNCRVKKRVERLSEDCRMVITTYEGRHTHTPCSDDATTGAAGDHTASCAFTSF
Outline: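 The binding signal is fluorescence intensity per feature, in arbitrary units, read on an Axon 4000B scanner. Polyhistidine- and DsRed-tagged transcription factors (N-terminal fusions) from E. coli BL21-CodonPlus were purified on Ni–NTA and applied at 200 nM for 1 h at 25 °C to a double-stranded, BSA-blocked custom Agilent array in buffer with 50 µM zinc acetate.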
“TGTGGATGATGGTATTTTTTTTCCTTTTTCCTAGTTACGACGGAGTCACCTAGTGCAG” was tested, and the binding signal was 9100 fluorescence intensity (a.u.).
With “TGGTTGTGTTCTTGTTGGCTTATACCTTTTTTATGTTTTGCGGAGTCACCTAGTGCAG” the binding signal was 9260 fluorescence intensity (a.u.).
“TCCTCTTTTTGCTGGCTTTCTGTTGACTGTTATTTTATTTCGGAGTCACCTAGTGCAG” was tested, and the binding signal was 17100 fluorescence intensity (a.u.).
“TACTCCCTCCGTTTCAAATGACACCATTGACTTTTTAGCACGGAGTCACCTAGTGCAG” was tested, and the binding signal was 9430 fluorescence intensity (a.u.).
For “TTTGACCAACCGAAACTCGACGGCCCACCCACCAACCACCCGGAGTCACCTAGTGCAG”, the binding signal was 9420 fluorescence intensity (a.u.).
With “CCAACCGCCGCGCCGCTTCGCTGTCTTCACCGTGCCGCTCCGGAGTCACCTAGTGCAG” the binding signal was 8620 fluorescence intensity (a.u.).
“ACTATTTGGATATCCCATTCCAACGCCATTGCCCTCTGTTCGGAGTCACCTAGTGCAG” was tested, and the binding signal was 8280 fluorescence intensity (a.u.).
With “TTGTTGCAGCCTCGCAGTAAGATTCCTTGTTTTTCTTAGCCGGAGTCACCTAGTGCAG” the binding signal was 8620 fluorescence intensity (a.u.).
With “CTTTTCCCCGCGGCCATCCCCGTCGCCCCACCGCCGCCGCCGGAGTCACCTAGTGCAG” the binding signal was 11200 fluorescence intensity (a.u.).
“TAGGCTGATGGGTCTTCATGCTTCGGTTCATCTTCGTCTCCGGAGTCACCTAGTGCAG” was tested, and the binding signal was 10200 fluorescence intensity (a.u.).
For “TCGGTTGGTTGGGAATTTCCATGACTATTTTCACCTATAACGGAGTCACCTAGTGCAG”, the binding signal was 8650 fluorescence intensity (a.u.).
“ATATATCCATGCGAACTTCGCTCCAATAGTGAATTTTATCCGGAGTCACCTAGTGCAG” was tested, and the binding signal was 8900 fluorescence intensity (a.u.).
In the case of “GGCTTACCCAAGAATAACGATCCAACTTGGGGAGGGAGGGCGGAGTCACCTAGTGCAG”, the binding signal is reported as 10000 fluorescence intensity (a.u.).
With “TACTCTCTCTGTCCCCTTTTGTTTTTTTTCCTGTATACTGCGGAGTCACCTAGTGCAG” the binding signal was 8690 fluorescence intensity (a.u.).
With “CTGTAGAGAAATACTACACTACTGTACACTACATTCCTGCCGGAGTCACCTAGTGCAG” the binding signal was 8350 fluorescence intensity (a.u.).
In the case of “TTCTTGGGGCTGGAGAGGGTGGGGATGGTGGTGCGGATGCCGGAGTCACCTAGTGCAG”, the binding signal is reported as 15000 fluorescence intensity (a.u.).
“CTTCTAAACATAGCTTCCACAATCGTCTCCGGGCCCTTCTCGGAGTCACCTAGTGCAG” was tested, and the binding signal was 8320 fluorescence intensity (a.u.).
“TGTTCTTGCTACGCTGGGAGGGGAGGGGTGGCGCCGCGGCCGGAGTCACCTAGTGCAG” was tested, and the binding signal was 21700 fluorescence intensity (a.u.).
For “CGAGGGAGGGGAGGCGGCGGAGGCGAGAGAGGAGAGGGGACGGAGTCACCTAGTGCAG”, the binding signal was 11000 fluorescence intensity (a.u.).
For “AGGAGGGGTATTGTTGCTAATCTTGATTGTTTTACTCTTGCGGAGTCACCTAGTGCAG”, the binding signal was 17000 fluorescence intensity (a.u.).
In the case of “AGAAAAGAATCTACAGTACCCACATGGCATACTCTCTTTTCGGAGTCACCTAGTGCAG”, the binding signal is reported as 9950 fluorescence intensity (a.u.).
For “GCCGGCGCCGGTGGCGTGCGGTCGTGGGCGGGAGGTGGTGCGGAGTCACCTAGTGCAG”, the binding signal was 12300 fluorescence intensity (a.u.).
With “GATGTGTTGGCTGTCTTTGTTTTTTTTTTCCTGGTTTACCCGGAGTCACCTAGTGCAG” the binding signal was 14000 fluorescence intensity (a.u.).
“GAGATGGGGAGGGAGGCCGGCCGGGAGAGGGAGAGAGAGGCGGAGTCACCTAGTGCAG” was tested, and the binding signal was 8890 fluorescence intensity (a.u.).
“TTGGTAGAGTTGTCCGTTTGGATTTTGGCCTCCCTTTTTTCGGAGTCACCTAGTGCAG” was tested, and the binding signal was 8380 fluorescence intensity (a.u.).
With “TGGAGGAGGGGAGGCCGGGGATTGTTTTTATAGGGGAGGGCGGAGTCACCTAGTGCAG” the binding signal was 30500 fluorescence intensity (a.u.).
“CGTCGTTGACTTTTTTAAACATATTTGACCGTTCGTCTTACGGAGTCACCTAGTGCAG” was tested, and the binding signal was 17100 fluorescence intensity (a.u.).
For “CATGGCCTAGTTGGGGTGTTGCGTATGTAATTTATCTGTCCGGAGTCACCTAGTGCAG”, the binding signal was 8100 fluorescence intensity (a.u.).
For “TGGCCGGAGAGGGGAGATGGGGAGATGGGGAGAGGGGAGGCGGAGTCACCTAGTGCAG”, the binding signal was 9420 fluorescence intensity (a.u.).
“ATTGTTTTTATAGGGGAGGGGAGGCGGGATCGAGCCCGGGCGGAGTCACCTAGTGCAG” was tested, and the binding signal was 15100 fluorescence intensity (a.u.).
“TACTTGGCTATACTATTAAACTTGCTCTCGCACCATCTTTCGGAGTCACCTAGTGCAG” was tested, and the binding signal was 9680 fluorescence intensity (a.u.).
With “TTTCCGCCGCGGCGAGGAGGAGGAGGAGGAGGAGGGGCGACGGAGTCACCTAGTGCAG” the binding signal was 9980 fluorescence intensity (a.u.).
“TCCCACCCGTTTTTATTTTTCTCGGTGGTTAACTTATCTTCGGAGTCACCTAGTGCAG” was tested, and the binding signal was 8170 fluorescence intensity (a.u.).
With “AGATTACGCCGTTAACTTTTTCTCACATGTTTGACCATTCCGGAGTCACCTAGTGCAG” the binding signal was 11000 fluorescence intensity (a.u.).
With “TCTTCGCAACTCCAAACTTCCCGAGCATCTTATCTTTGCACGGAGTCACCTAGTGCAG” the binding signal was 8990 fluorescence intensity (a.u.).
“GCCTCTGTTCTTCCACTCATTATTATCATTTGCAGCTCCGCGGAGTCACCTAGTGCAG” was tested, and the binding signal was 10400 fluorescence intensity (a.u.).
“CTTCCTTTTCTCTTCTTCTTCTTCTTCTTTTGCGTGGGGACGGAGTCACCTAGTGCAG” was tested, and the binding signal was 9650 fluorescence intensity (a.u.).
For “GGGTGAGTAATATCTGGTTTTTGGGTTTAGGGCGGTAATTCGGAGTCACCTAGTGCAG”, the binding signal was 17700 fluorescence intensity (a.u.).
“ATCGGTGTTGACCTCCATATGCTGATCAGGCCCCATTTCCCGGAGTCACCTAGTGCAG” was tested, and the binding signal was 8140 fluorescence intensity (a.u.).
With “TCAAACGATGCCATTCACCACGTGCCACTTTATATCAAACCGGAGTCACCTAGTGCAG” the binding signal was 11700 fluorescence intensity (a.u.).
For “CGTGGGCCCCACCCGTGCCAGCTCACCTCATCCCCACCACCGGAGTCACCTAGTGCAG”, the binding signal was 8940 fluorescence intensity (a.u.).
In the case of “AAAGTTGGGGTCAGGTGGTTTTGGTTCTGTGTTCAAGGGACGGAGTCACCTAGTGCAG”, the binding signal is reported as 11500 fluorescence intensity (a.u.).
“AAACTGCACTACTTTATCTTGGTTGTCTTTAGCATAAGAACGGAGTCACCTAGTGCAG” was tested, and the binding signal was 12100 fluorescence intensity (a.u.).
“GACTATCTTGTCGTTCGGTCCAAAAACCGGCGCCTTATGACGGAGTCACCTAGTGCAG” was tested, and the binding signal was 8300 fluorescence intensity (a.u.).
For “TTTTCTCATATGTTTGACCATTCGTCTTATTCAAAAAATTCGGAGTCACCTAGTGCAG”, the binding signal was 9000 fluorescence intensity (a.u.).
In the case of “CCGTTGACTTGGATTTGTTCCTTTTTCATTTTTTATCGTTCGGAGTCACCTAGTGCAG”, the binding signal is reported as 14700 fluorescence intensity (a.u.).
“GAAATATTTGACACCGTTGACTTTTTAGCATATGTTTGACCGGAGTCACCTAGTGCAG” was tested, and the binding signal was 30700 fluorescence intensity (a.u.).
In the case of “TTGCTTTCCTTGGCCTCACGCTTGTTCCATGTTAGTTCGACGGAGTCACCTAGTGCAG”, the binding signal is reported as 16100 fluorescence intensity (a.u.).
With “CCTCTATTTCATATTATACGTCGTTGACTTTTTTCTTAGTCGGAGTCACCTAGTGCAG” the binding signal was 17400 fluorescence intensity (a.u.).
For “AGAAGGGAAGGGGAGGGGAGGGCGGGACGCCGGCCGGAGCCGGAGTCACCTAGTGCAG”, the binding signal was 10200 fluorescence intensity (a.u.).
With “ACCATCAAGTTCTGCTTTTCTTCCCCATGTTTTTTTGCCCCGGAGTCACCTAGTGCAG” the binding signal was 10700 fluorescence intensity (a.u.).
With “GTATGACGCCGTTGACTTTTCGATCAACGTTTGACTATTTCGGAGTCACCTAGTGCAG” the binding signal was 25300 fluorescence intensity (a.u.).
“TCTGAAGATGAGAGAGAGCTCACAGTTTATGGTTTTTGTACGGAGTCACCTAGTGCAG” was tested, and the binding signal was 8830 fluorescence intensity (a.u.).
With “GAGTAGGATGGGGTTTGATTTTGGGGTTCGTGGGGTCGAGCGGAGTCACCTAGTGCAG” the binding signal was 17100 fluorescence intensity (a.u.).
